KB-3-1 cytotox: kills parental KB-3-1 adenocarcinoma cells; KB-3-1 viability, CellTiter-Glo ATP luminescence, 72 h; Potency, µM (top dose mostly 46.1 µM), actives largely listed as cytotoxic; 400,000 compounds, 1.4% hits; AID 1347075; note: % is set by controls: 0 for no effect and ±100 for the full control effect; nearly all actives have a fitted effect of over 60% in size
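Multi-concentration cytotoxicity screen in KB-3-1 cells grown in DMEM lacking phenol red with 10% FBS. After 72 h at 37 °C with compound, ATP-dependent luminescence was recorded.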
KB-V1 MDR tox: kills drug-selected multidrug resistant KB-V1 cells | KB-V1 MDR cells viability, CellTiter-Glo, 72 h | 400,000 compounds, 3.4% hits | Potency, µM (titrated, usually from 46.1 µM), most hits filed as cytotoxic; note: % is set by controls: 0 for no effect and ±100 for the full control effect; nearly all actives have a fitted effect of over 60% in size
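KB-V1 MDR subline cells in DMEM (phenol-red free, 10% FBS) exposed to compounds in qHTS concentration series for 72 h at 37 degrees C. Viability read by CellTiter-Glo luminescence; concentration-effect curves fitted after normalization and correction.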
HT1080 IDH1KD tx: HT-1080 IDH1 knockdown cell toxicity (counter line); HT-1080 IDH1 knockdown viability, ATP luminescence, 48 h; Potency, µM (top dose mostly 46.1 µM), for the others: top-dose activity, negative = toxicity, usual class: cytotoxic; 360,000 compounds, 2% hits; AID 686971;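 note: 0% = DMSO wells and -100% = cell-free medium wells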
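IDH1KD HT-1080 cells, 750/well, RPMI + 5% FBS; compound pinned after 2 h settling; 48 h, 37 °C; CellTiter-Glo luminescence; % activity normalised to DMSO and no-cell wells; curves fitted, classed by r2 and efficacy.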
S2 tox: viability counter-screen for ATXN expression inhibitors; Potency, µM (highest dose often 56.7 µM), usual class: cytotoxic; 400,000 compounds, 0.49% hits; S2 cells (HEK-293 line with an ATXN2-luciferase reporter) viability, CellTiter-Fluor protease fluorescence, 24 h; note: nearly all actives have a fitted effect of over 40% in size
HT1080NT lethal: kills 2HG-producing HT-1080-NT fibrosarcoma cells | HT-1080-NT fibrosarcoma viability, CellTiter-Glo ATP luminescence, 48 h | Potency, µM (highest dose often 46.1 µM), for the others: at the highest dose activity, negative = less viability, usual class: cytotoxic | 360,000 compounds, 1.6% hits;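 note: NT is the 2HG producing partner of a matched IDH1 knockdown line; 0% = DMSO-treated cells and -100% = media-only wells without cells; nearly all actives have a fitted effect of over 55% in size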
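Toxicity toward the 2HG-producing NT line was scored as %Activity, normalised to DMSO and no-cell wells, from CellTiter-Glo luminescence after 48 hours' treatment.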
ATXN2 expr inh: inhibitors of ATXN2 expression; HEK-293 ATXN2-luciferase reporter, luminescence, 24 h; Potency, µM (top dose mostly 57 µM), without a hit: at the highest dose activity change, negative = inhibition, actives largely listed as inhibitors; 360,000 compounds, 0.72% hits; AID 1745845; note: % is set by controls: 0 for no effect and ±100 for the full control effect; nearly all actives have a fitted effect of over 55% in size
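qHTS (up to 57 uM final) was run with 24 h compound exposure of reporter cells at 37 °C. Each well was multiplexed: SteadyGlo luminescence measured ATXN2-luciferase expression after a fluorogenic Gly-Phe-AFC viability readout (25 uM final).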
Numbers without * were called inactive; i = inactive; ? = inconclusive; · = not tested or not shown; [ ] = dose if it differs, or a comment. Rows were chosen to be rich in hits. Some 6.2% of all compounds tested hit in one or more screens of this group. Calls come from the whole dose curve; as a rule, active = well fitted curve in the direction sought with a large enough effect; inconclusive = small, poorly fitted or top-dose-only effect, or another doubt; inactive = no such curve, though single readings can be large; an effect the other way counts as inactive or inconclusive. Potency is the fitted concentration of half-maximal effect.

SMILES	KB-3-1 cytotox	KB-V1 MDR tox	HT1080 IDH1KD tx	S2 tox	HT1080NT lethal	ATXN2 expr inh
O=C(Cc1ccc(Cl)cc1)Nc1ccccc1Sc1ccccc1	?	23µM*	-6%	i	-13%	-6%
CCN(CC)S(=O)(=O)c1cccc(C(=O)NC2CCCCC2)c1	i	18µM*	?	i	-13%	3%
COC(=O)c1c(OCc2ccccn2)cc(=O)n2c1CCN(C(=O)c1n[nH]c3c1CCCC3)CC2	·	·	·	i	·	·
O=C(O[C@H]1[C@H](Cc2ccccc2)NS(=O)(=O)[C@H]2CC3C=C[C@]12O3)c1ccc(Br)cc1	i	?	·	·	·	·
CCc1nc2cc(C(=O)N[C@H]3CCCCNC3=O)cc(NC(=O)c3ccccc3OC)c2n1C	·	·	·	i	·	·
Cc1cc(C(=O)CSc2nnc(-c3cccc(F)c3)n2N)c(C)n1Cc1ccc2c(c1)OCO2	?	2.6µM*	-16%	i	-4%	-30%
COc1ccc(OC(C)C(=O)N(C)Cc2nc(-c3ccc(C)cc3)no2)cc1 (centres undefined)	i	?	-18%	·	-17%	2%
COc1ccc(C=C(C(=O)c2ccccc2)C(=O)c2ccccc2)cc1	?	?	?	i	18µM*	75%
CC(=NNC(=S)Nc1cccc(Cl)c1)c1ccccn1	?	?	?	?	18µM*	?
CC(C)(C)c1ccc(C(=O)C[n+]2cccc(Br)c2)cc1	i	i	·	·	·	·
COCc1c(C(=O)NC2CCCCC2)cnn1-c1nccc(-c2cc(C)sc2C)n1	·	·	·	i	·	·
COc1ccc(-c2cc(=O)c3ccccc3o2)cc1	i	i	-10%	i	-12%	24%
O=C(NC(c1ccc(F)cc1)c1cnccn1)C1CCN(CCOc2ccc(Cl)cc2Cl)CC1 (centres undefined)	i	i	?	?	?	?
CCCc1nc2cc(C)c(Br)c(C)n2c1CC1CCCCC1	16µM*	i	?	i	?	-15%
O=[N+]([O-])c1ccc(S(=O)(=O)NCCN2CCOCC2)cc1	i	i	6%	i	17%	-30%
O=C1C2CC=CCC2C(=O)N1c1ccc(OCC(O)Cn2nnc3ccccc32)cc1 (centres undefined)	?	15µM*	-1%	i	1%	-6%
CCCCOc1ccc(C2C(C(=O)c3ccc(C)o3)=C(O)C(=O)N2CC2CCCO2)cc1 (centres undefined)	?	12µM*	-15%	i	-8%	7%
CC(O)(CS(=O)(=O)Cc1ccccc1)C(=O)Nc1cccc(C(F)(F)F)c1 (centres undefined)	i	15µM*	?	i	24%	-12%
CC(C)COc1ccc(CC(=O)NO)cc1	i	i	·	·	·	·
C=CCOc1ccc(CN(C)C(=O)c2ccc(CNS(=O)(=O)c3ccc(C)c(C)c3)cc2)cc1	13µM*	?	?	i	?	-19%
COc1ccc(OC)c(-c2cc(-c3cccnc3)nc(N)c2C#N)c1	2.1µM*	2.6µM*	1.5µM*	i	1.8µM*	-1%
Cc1[nH]nc2ncc(C(=O)c3cc(F)ccc3O)cc12	?	8.2µM*	-15%	i	-15%	2%
CCOc1ccccc1-c1cc(C(=O)N/N=C/c2cccnc2)c2ccccc2n1	i	i	-18%	i	-26%	40%
O=C(Nc1cccc(Cl)c1)Nc1nnc(-c2ccncc2)s1	13µM*	?	10µM*	·	?	?
Cc1ccc2nc(-c3ccc(SCC(=O)N4CCc5ccccc54)nc3)[nH]c2c1	?	4.1µM*	0%	i	3%	63%
CN1CCCN(C(=O)c2cccc(Cl)c2)CC1	i	i	2%	i	-2%	8%
COc1cccc(/C=N/NC(=O)CNC(=O)c2ccncc2)c1O	i	i	?	i	14%	·
Cc1ccccc1C(=O)N1CCC(c2nc3ccccc3s2)CC1	i	?	·	?	·	?
Cc1ccc(-n2nnnc2SCC(=O)c2cc(C)n(-c3cc(C)on3)c2C)cc1	i	i	-16%[9.24 µM]	i	-18%	5%
